Source: PubChem BioAssay (NCATS)
Values joined by “and” are separate entries in the source; they are usually repeats but may differ in a detail not shown here. Equal entries are not always repeated. Inconclusive results are not listed. Active and inactive are the calls of the source. Unless noted, the call rests on the fitted dose curve.

Key:
[1] = target: Estrogen receptor (Homo sapiens) (UniProt P03372); test: qHTS assay for small molecule antagonists of estrogen receptor alpha signaling (AID 588513; active means well fitted curve in the direction sought with a large enough effect in the signal ratio, with a control signal flat, not every such curve was filed as active; the % refers to the signal ratio; further: potency means the concentration at half of the fitted maximal effect)
Outline: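 Antagonist mode: inhibition of 0.5 nM 17-beta-estradiol-driven beta-lactamase reporter in HEK 293 ER-alpha-UAS-bla cells, 18 h at 37C, CCF4 readout after 2 h at RT. Normalised to estradiol and DMSO; titration fitted to Hill.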

[2] = target: Estrogen receptor (Homo sapiens) (UniProt P03372); test: qHTS assay for small molecule agonists of estrogen receptor alpha signaling (AID 588514);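 further: 0% = vehicle only and 100% = reference agonist; nearly all actives have a fitted effect of over 70% in size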
Outline: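 EC50 and efficacy came from Hill fits of beta-lactamase reporter signal (CCF4 dye, 2 h at room temperature) scaled between DMSO and 20 nM 17-beta-estradiol. Agonist mode: HEK293 ER-alpha-UAS-bla cells in charcoal/dextran-stripped serum medium, 18 h compound exposure at 37 C.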

[3] = target: Glucocorticoid receptor (Homo sapiens) (UniProt P04150); test: qHTS assay for small molecule agonists of glucocorticoid receptor signaling (AID 588532; active means well fitted curve in the direction sought with a large enough effect in the signal ratio, with a control signal flat; the % refers to the signal ratio;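 further: 100% = dexamethasone at 0.1 µM and 0% = DMSO only wells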); settings: HeLa MMTV-bla, beta-lactamase ratio, agonist, 18 h; activation: stronger effect = higher value, percent of dexamethasone control, DMSO zero
Outline: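 Stimulation of a glucocorticoid response element-driven beta-lactamase gene was measured in HeLa cells. Responses were scaled between DMSO basal and 0.1 uM dexamethasone, then fitted for half-maximal stimulation.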

[4] = target: Peroxisome proliferator-activated receptor delta (Homo sapiens) (UniProt Q03181); test: qHTS assay for small molecule agonists of peroxisome proliferator-activated receptor delta signaling (AID 588534);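 further: 0% = DMSO basal wells and 100% = positive control agonist at 10 µM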
Outline: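 Agonist-mode beta-lactamase reporter readout (CCF4 dye, 2 h at RT) after 18 h at 37 °C exposure to a titration; Hill-equation fitting gave EC50 and maximal response.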

[5] = target: Peroxisome proliferator-activated receptor gamma (Homo sapiens) (UniProt P37231); test: qHTS assay for small molecule agonists of peroxisome proliferator-activated receptor gamma signaling (AID 588536; active means well fitted curve in the direction sought with a large enough effect in the signal ratio, with a control signal flat, not every such curve was filed as active; the % refers to the signal ratio;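 further: 0% = DMSO basal wells and 100% = rosiglitazone at 2 µM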)
Outline: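 Compound treatment: 16 h, 37 C, HEK293 GeneBLAzer cells. Detection: CCF4, 2 h RT. Values: Hill-fit EC50, efficacy as % of 2 uM rosiglitazone.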

[6] = target: Vitamin D3 receptor (Homo sapiens) (UniProt P11473); test: qHTS assay for small molecule antagonists of vitamin D receptor signaling (AID 588541);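 further: receptor activated by calcitriol during compound treatment; series mostly up to about 77 µM; on the % scale 0 is the no-effect control and ±100 the full control effect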
Outline: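 VDR-UAS-bla HEK293T cells (2000/well, 2% charcoal-stripped FBS) were treated with titrated compounds plus 1-alpha,25-dihydroxyvitamin D3 (50 nM or 3 nM final) for 16 h at 37 C. CCF4 beta-lactamase fluorescence was read; Hill fits gave IC50.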

[7] = target: Vitamin D3 receptor (Homo sapiens) (UniProt P11473); test: qHTS assay for small molecule agonists of vitamin D receptor signaling (AID 588543);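 further: 0% = DMSO basal and 100% = reference agonist control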
Outline: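 Agonist-mode beta-lactamase reporter: HEK293T VDR-UAS-bla cells in charcoal-stripped 2% FBS, compound series 16 h 37 C, CCF4 2 h RT. EC50 from Hill fit, scaled against DMSO and 50 nM calcitriol control.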

[8] = target: Retinoic acid receptor RXR-alpha (Homo sapiens) (UniProt P19793); test: qHTS assay for small molecule agonists of retinoid X receptor alpha signaling (AID 588544);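 further: 0% = DMSO basal wells and 100% = reference agonist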
[9] = qHTS assay for small molecule antagonists of retinoid X receptor alpha signaling (AID 588546; active means well fitted inhibition curve with a large enough effect in the signal ratio, with a control signal flat, not every such curve was filed as active; the % refers to the signal ratio;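 further: cells stimulated with 9-cis-retinoic acid as agonist; on the % scale 0 is the no-effect control and ±100 the full control effect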); settings: HEK293T RXRa-UAS-bla, beta-lactamase ratio, antagonist mode; measured here: W530 green channel, cytotoxicity proxy
Outline: (§1)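 Beta-lactamase reporter inhibition, read as CCF4 fluorescence ratio (ex 405, em 460/530 nm) after 2 h at RT. HEK293T UAS-bla cells, 2500/well, were stimulated with 9-cis-RA at 500 or 100 nM final alongside test compound for 18 h at 37 C.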

[10] = target: Retinoic acid receptor RXR-alpha (Homo sapiens) (UniProt P19793); test: as above; settings: HEK293T RXRa-UAS-bla, beta-lactamase ratio, antagonist mode
Outline: as §1

[11] = qHTS assay for small molecule activators of the nuclear factor-kappa B (NF-kB) signaling pathway (AID 651749; active means well fitted activation curve with a large enough effect in the signal ratio; the % refers to the signal ratio; further: series mostly up to about 77 µM; % of control where 0% means no effect); settings: NF-kB-bla ME-180 cells, beta-lactamase FRET ratio, 16 h; activation: stronger effect = higher value
Outline: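 Human ME-180 cervical cells with an NF-kB-bla construct; compounds added via 23 nL pin transfer, DMSO as vehicle; incubation 16 hr. Reporter activity measured by FRET disruption.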

[12] = qHTS assay for environmental chemicals that activate the Aryl hydrocarbon Receptor (AhR) signaling pathway (AID 651777; active means well fitted curve in the direction sought with a large enough effect; an effect the other way counts as inactive or inconclusive; further: % of control where 0% means no effect; nearly all actives have a fitted effect of over 15% in size); settings: 1A2-DRE human hepatoma cells, luciferase, 24 h; activation: stronger effect = higher value
Outline: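 AhR activation is scored as a rise in luciferase from a stable DRE–CYP1A2 promoter construct in human hepatoma cells. Treatment lasts 24 hr at 37 C; detection uses One-Glo after 30 min at room temperature.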

[13] = target: Peroxisome proliferator-activated receptor alpha (Homo sapiens) (UniProt Q07869); test: qHTS assay for small molecule agonists of the peroxisome proliferator-activated receptor alpha (PPARalpha) signaling pathway (AID 651778; active means well fitted curve in the direction sought with a large enough effect; an effect the other way counts as inactive or inconclusive; further: % of control where 0% means no effect); settings: PathHunter PPARalpha complementation, chemiluminescence, 6 h; max response: stronger effect = higher value
Outline: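 Cells plated at 2,000/well and held overnight at 37 C, 5% CO2, then compound added by pin tool for 6 hr; after PathHunter detection reagent and 60 min at room temperature, chemiluminescence from enzyme complementation was read.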

[14] = qHTS assay for small molecule agonists of the antioxidant response element (ARE) signaling pathway measured by Nrf2-dependant transcriptional activity (AID 720636; active means well fitted curve in the direction sought with a large enough effect in the repeat runs; an effect the other way counts as inactive or inconclusive;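 further: HepG2 cells with an ARE-driven luciferase reporter; % of control where 0% means no effect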)
Outline: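 First, ARE-luc HepG2 cells attached for 6 hr at 37 C in 1% dialyzed FBS medium. Next, compound or DMSO was added and incubated 16 hr. Finally, ONE-Glo reagent was added and luminescence measured after 30 min.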

[15] = qHTS assay for small molecule agonists of the antioxidant response element (ARE) signaling pathway measured by Nrf2-dependant transcriptional activity - cell viability counter screen (AID 720653; active means well fitted curve in the direction sought with a large enough effect in the repeat runs; an effect the other way counts as inactive or inconclusive; further: on the % scale 0 is the no-effect control and ±100 the full control effect); settings: ARE-bla HepG2 viability, CellTiter-Glo ATP luminescence, 16 h; max response: stronger effect = lower value
Outline: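 ARE-bla HepG2 cells (2,000/well) rested 5 hrs at 37C/5% CO2, then exposed to compounds in DMSO for 16 hrs. Viability was read in the same wells as intracellular ATP by luminescence, 30 min at room temperature after reagent addition.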

[16] = qHTS assay for cell viability of HEK293 cells (AID 743288; active means well fitted curve in the direction sought with a large enough effect; an effect the other way counts as inactive or inconclusive; further: on the % scale 0 is the no-effect control and ±100 the full control effect; nearly all actives have a fitted effect of over 50% in size); settings: ATP luminescence (CellTiter-Glo), 18 h; max response: stronger effect = lower value
Outline: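 Readout is luciferase-coupled ATP content (CellTiter-Glo luminescence, 30 min room temperature) as a measure of metabolically competent cells. Parental HEK293 cells were plated 5 h or more before compound addition, then treated 18 h at 37 C.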

[17] = qHTS assay for cell viability of the p53RE-bla HCT-116 cell line (AID 743292; active means well fitted curve in the direction sought with a large enough effect; an effect the other way counts as inactive or inconclusive; further: on the % scale 0 is the no-effect control and ±100 the full control effect; nearly all actives have a fitted effect of over 55% in size)
Outline: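 Quantitative high-throughput format: compounds in DMSO were pinned onto p53RE-bla HCT-116 cells (4,000/well) and incubated 16 h at 37 C. Total intracellular ATP, read by CellTiter-Glo luminescence, reflects viable cell number.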

[18] = target: Nuclear receptor subfamily 1 group I member 2 (Rattus norvegicus) (UniProt Q9R1A7); test: qHTS assay for small molecule activators of the rat pregnane X receptor (rPXR) signaling pathway (AID 651751; call rule not given here; further: 0% is about no effect); settings: rPXR reporter cells, luciferase (One-Glo), 24 h
[19] = target: Thyroid hormone receptor beta (Homo sapiens) (UniProt P10828); test: qHTS assay for small molecule agonists of thyroid hormone receptor beta signaling (AID 588545)
Outline: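 In this cell-based screen, titrated compounds act on HEK 293 cells held in medium with 2% charcoal/dextran FBS, NEAA and pyruvate for 18 hrs at 37 C. Responses are expressed relative to T3 (10 nM) as 100% and basal DMSO as 0%.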

[20] = qHTS assay for small molecule activators of the p53 signaling pathway (AID 651743; active means well fitted activation curve with a large enough effect in the signal ratio, not every such curve was filed as active; the % refers to the signal ratio; further: series mostly up to about 92 µM; % of control where 0% means no effect); settings: HCT-116 p53RE-bla, beta-lactamase FRET ratio, 16 h; activation: stronger effect = higher value
Outline: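 Agonist-mode quantitative HTS in HCT-116 cells carrying a p53-response-element beta-lactamase reporter; 16 h compound treatment at 37 C, then FRET substrate loading for 2 h at room temperature and fluorescence read.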

Chain of Peroxisome proliferator-activated receptor gamma (Homo sapiens) (P37231 whole entry, looked up): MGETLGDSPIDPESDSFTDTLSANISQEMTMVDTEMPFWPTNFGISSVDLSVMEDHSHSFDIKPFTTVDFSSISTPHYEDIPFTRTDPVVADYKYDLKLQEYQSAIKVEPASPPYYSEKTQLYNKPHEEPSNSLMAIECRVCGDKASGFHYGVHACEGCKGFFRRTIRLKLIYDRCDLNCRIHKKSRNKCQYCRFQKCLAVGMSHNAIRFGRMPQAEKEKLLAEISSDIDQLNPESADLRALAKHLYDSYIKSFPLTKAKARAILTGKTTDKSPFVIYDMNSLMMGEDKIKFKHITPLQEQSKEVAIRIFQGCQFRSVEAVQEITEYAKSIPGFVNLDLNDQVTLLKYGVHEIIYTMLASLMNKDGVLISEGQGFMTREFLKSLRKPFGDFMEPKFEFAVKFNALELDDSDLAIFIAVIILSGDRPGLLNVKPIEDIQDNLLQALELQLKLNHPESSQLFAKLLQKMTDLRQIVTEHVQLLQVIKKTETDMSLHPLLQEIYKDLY
Chain of Estrogen receptor (Homo sapiens) (P03372 whole entry, looked up): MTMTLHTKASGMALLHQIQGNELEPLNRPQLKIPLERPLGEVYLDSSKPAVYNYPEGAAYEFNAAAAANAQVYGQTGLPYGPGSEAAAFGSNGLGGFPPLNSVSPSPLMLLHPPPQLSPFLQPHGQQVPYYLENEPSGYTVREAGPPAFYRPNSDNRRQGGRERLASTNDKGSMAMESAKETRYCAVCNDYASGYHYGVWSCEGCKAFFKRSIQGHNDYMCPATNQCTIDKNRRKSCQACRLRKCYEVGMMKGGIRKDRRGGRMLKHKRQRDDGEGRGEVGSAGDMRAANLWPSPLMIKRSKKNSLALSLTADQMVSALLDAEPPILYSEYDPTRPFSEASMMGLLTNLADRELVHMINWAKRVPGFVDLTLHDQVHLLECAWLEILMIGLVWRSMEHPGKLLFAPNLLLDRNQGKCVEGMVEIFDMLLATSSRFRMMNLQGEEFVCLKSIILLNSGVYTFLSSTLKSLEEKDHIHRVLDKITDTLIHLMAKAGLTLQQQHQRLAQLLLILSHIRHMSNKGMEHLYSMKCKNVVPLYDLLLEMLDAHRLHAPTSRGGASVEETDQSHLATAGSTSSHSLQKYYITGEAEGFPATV
Chain of Nuclear receptor subfamily 1 group I member 2 (Rattus norvegicus) (Q9R1A7 whole entry, looked up): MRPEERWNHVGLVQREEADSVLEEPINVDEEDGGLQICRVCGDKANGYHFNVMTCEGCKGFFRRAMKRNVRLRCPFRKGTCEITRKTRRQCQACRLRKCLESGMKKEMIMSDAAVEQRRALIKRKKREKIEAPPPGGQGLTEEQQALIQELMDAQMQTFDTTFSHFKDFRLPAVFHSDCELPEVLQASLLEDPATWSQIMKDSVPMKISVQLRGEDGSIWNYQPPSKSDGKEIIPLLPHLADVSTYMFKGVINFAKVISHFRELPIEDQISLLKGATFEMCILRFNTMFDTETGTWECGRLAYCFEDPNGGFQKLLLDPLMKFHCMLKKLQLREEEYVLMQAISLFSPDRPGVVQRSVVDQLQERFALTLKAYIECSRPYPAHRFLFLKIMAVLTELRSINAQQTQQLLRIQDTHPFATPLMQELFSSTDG
Chain of Vitamin D3 receptor (Homo sapiens) (P11473 whole entry, looked up): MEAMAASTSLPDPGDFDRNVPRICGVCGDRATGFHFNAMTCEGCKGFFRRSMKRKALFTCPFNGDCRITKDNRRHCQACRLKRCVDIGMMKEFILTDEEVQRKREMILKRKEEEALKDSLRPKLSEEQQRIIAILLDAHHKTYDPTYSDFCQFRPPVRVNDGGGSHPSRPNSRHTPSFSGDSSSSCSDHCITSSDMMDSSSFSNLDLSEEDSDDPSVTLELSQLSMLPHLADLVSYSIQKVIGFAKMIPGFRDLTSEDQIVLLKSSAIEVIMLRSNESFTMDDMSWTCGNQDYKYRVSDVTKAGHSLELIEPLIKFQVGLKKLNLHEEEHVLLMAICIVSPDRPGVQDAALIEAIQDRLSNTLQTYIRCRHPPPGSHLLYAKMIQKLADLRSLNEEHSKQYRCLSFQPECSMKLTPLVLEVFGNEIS
Chain of Peroxisome proliferator-activated receptor alpha (Homo sapiens) (Q07869 whole entry, looked up): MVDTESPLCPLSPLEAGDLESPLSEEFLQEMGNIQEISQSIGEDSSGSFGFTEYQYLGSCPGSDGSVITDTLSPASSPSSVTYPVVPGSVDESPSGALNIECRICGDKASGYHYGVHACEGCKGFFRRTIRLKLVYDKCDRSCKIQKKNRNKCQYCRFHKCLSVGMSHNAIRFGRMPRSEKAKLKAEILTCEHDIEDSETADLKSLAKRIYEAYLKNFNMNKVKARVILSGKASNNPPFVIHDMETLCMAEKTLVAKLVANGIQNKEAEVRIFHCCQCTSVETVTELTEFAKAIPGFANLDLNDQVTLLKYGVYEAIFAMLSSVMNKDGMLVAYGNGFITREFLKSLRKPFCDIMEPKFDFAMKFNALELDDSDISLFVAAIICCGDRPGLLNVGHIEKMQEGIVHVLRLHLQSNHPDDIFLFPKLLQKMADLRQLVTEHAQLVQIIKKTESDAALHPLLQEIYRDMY
Chain of Thyroid hormone receptor beta (Homo sapiens) (P10828 whole entry, looked up): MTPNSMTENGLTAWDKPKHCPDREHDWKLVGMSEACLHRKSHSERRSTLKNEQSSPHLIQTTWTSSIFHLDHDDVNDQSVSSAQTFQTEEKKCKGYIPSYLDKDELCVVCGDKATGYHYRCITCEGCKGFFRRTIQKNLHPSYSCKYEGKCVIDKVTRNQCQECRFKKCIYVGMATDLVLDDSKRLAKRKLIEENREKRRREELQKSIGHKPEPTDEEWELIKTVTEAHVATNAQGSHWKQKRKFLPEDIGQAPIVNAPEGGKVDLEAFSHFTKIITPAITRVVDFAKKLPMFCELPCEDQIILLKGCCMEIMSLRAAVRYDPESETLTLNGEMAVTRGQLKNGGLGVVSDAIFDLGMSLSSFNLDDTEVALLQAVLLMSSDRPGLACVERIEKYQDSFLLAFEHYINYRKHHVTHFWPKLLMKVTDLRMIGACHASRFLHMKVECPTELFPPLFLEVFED
Chain of Retinoic acid receptor RXR-alpha (Homo sapiens) (P19793 whole entry, looked up): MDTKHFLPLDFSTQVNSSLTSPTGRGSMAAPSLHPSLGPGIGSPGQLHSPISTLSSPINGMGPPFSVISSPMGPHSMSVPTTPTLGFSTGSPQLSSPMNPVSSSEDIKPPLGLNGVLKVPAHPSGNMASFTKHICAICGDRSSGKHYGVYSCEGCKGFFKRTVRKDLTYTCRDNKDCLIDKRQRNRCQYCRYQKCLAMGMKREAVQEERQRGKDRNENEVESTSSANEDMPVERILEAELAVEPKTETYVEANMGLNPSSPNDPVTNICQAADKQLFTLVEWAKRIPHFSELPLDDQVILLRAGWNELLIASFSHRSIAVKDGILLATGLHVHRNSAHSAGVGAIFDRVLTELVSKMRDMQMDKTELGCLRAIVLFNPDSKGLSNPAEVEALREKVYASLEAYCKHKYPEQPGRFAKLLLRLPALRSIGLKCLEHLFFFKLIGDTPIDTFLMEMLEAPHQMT
Chain of Peroxisome proliferator-activated receptor delta (Homo sapiens) (Q03181 whole entry, looked up): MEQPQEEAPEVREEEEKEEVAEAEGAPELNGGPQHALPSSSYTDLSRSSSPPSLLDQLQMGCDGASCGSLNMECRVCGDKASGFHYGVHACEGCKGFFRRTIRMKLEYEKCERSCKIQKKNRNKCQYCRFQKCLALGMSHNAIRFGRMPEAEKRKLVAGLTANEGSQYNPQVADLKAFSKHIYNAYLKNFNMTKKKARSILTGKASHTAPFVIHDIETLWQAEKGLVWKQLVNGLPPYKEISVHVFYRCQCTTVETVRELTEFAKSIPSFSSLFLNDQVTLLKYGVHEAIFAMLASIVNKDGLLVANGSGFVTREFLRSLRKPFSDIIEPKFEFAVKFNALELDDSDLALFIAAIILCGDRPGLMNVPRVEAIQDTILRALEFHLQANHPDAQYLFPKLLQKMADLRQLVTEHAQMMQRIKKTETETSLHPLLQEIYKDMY
Chain of Glucocorticoid receptor (Homo sapiens) (P04150 whole entry, looked up): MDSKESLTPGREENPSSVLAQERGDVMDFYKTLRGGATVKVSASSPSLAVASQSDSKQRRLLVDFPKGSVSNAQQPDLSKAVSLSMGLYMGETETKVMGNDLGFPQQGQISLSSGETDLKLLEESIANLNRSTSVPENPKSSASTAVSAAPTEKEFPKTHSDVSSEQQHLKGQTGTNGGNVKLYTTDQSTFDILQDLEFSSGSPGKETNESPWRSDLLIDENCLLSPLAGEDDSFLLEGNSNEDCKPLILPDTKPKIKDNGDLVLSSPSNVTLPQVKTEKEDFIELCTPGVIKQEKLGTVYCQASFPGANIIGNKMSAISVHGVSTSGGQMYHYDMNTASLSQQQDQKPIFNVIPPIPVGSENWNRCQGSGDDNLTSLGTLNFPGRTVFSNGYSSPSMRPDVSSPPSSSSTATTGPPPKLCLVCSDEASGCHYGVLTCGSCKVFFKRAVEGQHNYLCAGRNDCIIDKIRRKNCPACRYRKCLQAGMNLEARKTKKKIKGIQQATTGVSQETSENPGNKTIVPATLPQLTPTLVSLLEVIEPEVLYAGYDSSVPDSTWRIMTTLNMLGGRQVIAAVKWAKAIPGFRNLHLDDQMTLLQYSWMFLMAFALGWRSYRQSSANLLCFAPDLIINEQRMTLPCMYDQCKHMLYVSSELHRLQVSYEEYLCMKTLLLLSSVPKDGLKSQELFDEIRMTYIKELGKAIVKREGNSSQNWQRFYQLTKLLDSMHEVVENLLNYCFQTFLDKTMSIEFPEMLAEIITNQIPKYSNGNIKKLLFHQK

O=C(NC(=O)c1c(F)cccc1F)Nc1ccc(OC(F)(F)C(F)OC(F)(F)F)c(Cl)c1 (configuration not stated)
-11.8%: max response [9]
inactive: Potency [1] | Potency [2] | activation [3] -15.7% | outcome [4] | Potency [5] | Potency [6] | outcome [7] | Potency [8] | max response [10] -13% | activation [11] 1.61% | activation [12] 1.49% | max response [13] 0.139% | Potency [14] | max response [15] -4.81% | max response [16] -16.7% | Potency [17] | max response [18] 1.96%

Cc1cc(C)nc(NC(=O)NS(=O)(=O)c2ccccc2C(=O)OC2COC2)n1
inactive: Potency [1] | activation [3] 10.1% | outcome [4] | Potency [5] | Potency [6] | Potency [8] | Potency [19] | activation [20] 1.69% | activation [11] 1.32% | activation [12] -0.244% | max response [13] -2.96% | Potency [14] | max response [15] 18% | max response [16] 8.1% | max response [18] -3.04%

Cn1cc(-c2ccccc2)c(=O)c(-c2cccc(C(F)(F)F)c2)c1
0.227%: max response [9]
inactive: Potency [1] | Potency [2] | activation [3] -15.3% | Potency [5] | Potency [19] | max response [10] -21.3% | activation [20] -5.34% | activation [11] -0.874% | activation [12] 0.553% | max response [13] 1.29% | Potency [14] | max response [15] -0.838% | max response [16] -5.04% | Potency [17] | max response [18] 0.923%

CCNP(=S)(OC)O/C(C)=C/C(=O)OC(C)C (configuration not stated)
inactive: Potency [1] | Potency [2] | activation [3] -6.1% | Potency [5] | Potency [6] | outcome [7] | Potency [8] | Potency [19] | max response [10] 3.14% | activation [20] -1.45% | activation [11] 0.112% | max response [13] -0.524% | Potency [14] | max response [15] -7.95% | max response [16] -5.26% | Potency [17]
-11.8%: max response [9]

O=P(OCC(Br)CBr)(OCC(Br)CBr)OCC(Br)CBr (configuration not stated)
inactive: Potency [19] | activation [20] 10.6% | max response [13] -0.385% | Potency [14] | max response [15] -25.3% | Potency [17] | max response [18] 0.175%
active: Potency [1] 35.5 µM [inhibitor]

O=C(O)c1nc(Cl)ccc1Cl
-5.13% and -14.7%: max response [9]
inactive: Potency [1] | Potency [2] | activation [3] -4.22% and 6.64% | Potency [8] | max response [10] -18.6% and -6.7% | activation [20] 3.37% | activation [12] 0.739% and -2.14% | max response [13] -1.62% and -4.61% | Potency [14] | max response [15] -0.246% and 14% | max response [16] -0.844% and 6.6% | Potency [17] | max response [18] 3.48% and 10.3%

CNC(=O)/C=C(\C)OP(=O)(OC)OC
-16.8%: max response [9]
inactive: Potency [1] | activation [3] -1.15% | outcome [4] | Potency [5] | Potency [6] | outcome [7] | Potency [8] | max response [10] -15.9% | activation [12] 7.36% | max response [13] -1.97% | max response [15] -10% | max response [16] -10.5% | Potency [17] | max response [18] 0.645%

CCCN(CCC)c1c([N+](=O)[O-])cc(C(F)(F)F)c(N)c1[N+](=O)[O-]
inactive: outcome [4]
active: Potency [1] 31.6 µM [inhibitor]

CCNc1nc(Cl)nc(NC(C)(C)C)n1
inactive: Potency [2] | outcome [4] | Potency [5] | Potency [6] | outcome [7] | activation [11] -1.02% | activation [12] 6.82% | Potency [14] | max response [15] -4.66% | max response [16] -13.7% | Potency [17] | max response [18] 4.19%
